# FMDV inh – antivirals against foot and mouth disease virus; FMDV antiviral cell-based qHTS; Potency, µM (doses to about 57.9 µM), inactives show at the top dose activity change, negative = inhibition, most hits filed as inhibitors; hit rate 1.2% among 410,000; AID 1159524; calls by dose curve; tested in HEK293T cells; note: read-out not given here; potency is the fitted concentration of half-maximal effect; % is set by controls: 0 for no effect and ±100 for the full control effect; nearly all actives have a fitted effect of over 45% in size
# Cycloheximide cs – counter-screen for Shiga toxin inhibitors: cycloheximide protein synthesis inhibition; cell reporter, cycloheximide protein synthesis inhibition counterscreen; max response, %; hit rate 12% among 300,000; in the data active = max response mostly above about 13%, no sharp cut-off; inactive = mostly below about 14%; note: read at 38.3 µM for the half of the compounds with a filed dose; 0% is about no effect
# HCV inhibitor – HCV inhibition | Huh7.5.1 HCVcc-Cre infection, luciferase reporter, 44 h | hit rate 3.4% among 340,000 | AID 651820 | Potency, µM (highest dose often 41.8 µM), for inactives: at the top dose activity change, negative = inhibition, usual class: inhibitors; active = well fitted inhibition curve with a large enough effect; inconclusive = small, poorly fitted or top-dose-only effect, or another doubt; inactive = no such curve, though single readings can be large or run the other way; note: potency is the fitted concentration of half-maximal effect; % is set by controls: 0 for no effect and ±100 for the full control effect
#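 1,000 cells/well; 4 h culture; + compound; + HCVcc-Cre (~0.5 moi); 44 h; luciferase substrate, RT 15 min; read 15 sec.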
# Shiga toxin inh – Shiga toxin inhibition; Vero cells, Shiga toxin protein synthesis inhibition reporter; inhibition, % at 38.7 µM; hit rate 9.2% among 290,000; AID 2315; in the data active = inhibition mostly above about 28%, no sharp cut-off; inactive = mostly below about 43%; note: 0% is about no effect
# Marburg entry inh – inhibitors of Marburg virus binding or cell entry; Marburg virus pseudotyped entry inhibition, cell reporter; Potency, µM (series often up to 37.8 µM), inactives show at the highest dose activity change, negative = inhibition, usual class: inhibitors; hit rate 1.8% among 300,000; calls by dose curve; tested in HEK293 cells; note: potency is the fitted concentration of half-maximal effect; % is set by controls: 0 for no effect and ±100 for the full control effect
# Lassa entry inh – inhibitors of Lassa virus binding or cell entry; Lassa virus pseudotype entry inhibition, cell reporter; Potency, µM (titrated, usually from 37.9 µM), without a hit: at the highest dose activity change, negative = inhibition, actives largely listed as inhibitors; hit rate 1.2% among 300,000; calls by dose curve; tested in HEK293 cells; note: potency is the fitted concentration of half-maximal effect; % is set by controls: 0 for no effect and ±100 for the full control effect; nearly all actives have a fitted effect of over 50% in size
# Numbers without * were called inactive; ? = inconclusive; / = no result given; ! = repeats disagree; [ ] = another dose, or the depositor's remark. Hits are enriched below; roughly 13% of the tested compounds scored in any of these assays.
SMILES,FMDV inh,Cycloheximide cs,HCV inhibitor,Shiga toxin inh,Marburg entry inh,Lassa entry inh
Cc1cc(C)c2c(N)c(C(=O)NNC(=O)c3ccccc3)sc2n1,46.6%,45.1*,18.1%,93.3*,3.9%[46.1 µM],11.8%[46.1 µM]
Cc1cccc(NC(=O)Cn2cc(C(=O)c3ccco3)c3ccccc32)c1C,0.0%,/,/,/,?,-24.7%[46.1 µM]
Cc1oc(-c2ccccc2F)nc1Cn1c(SCc2ccccc2F)nc2ccncc21,13.5%,/,/,/,-10.5%[46.1 µM],6.7%[46.1 µM]
O=C(Cc1ccc(Cl)cc1)Nc1ccc(Cl)cn1,10.9%,44.3*,-8.8%,67.0*,-1.4%[46.1 µM],-21.7%[46.1 µM]
CN(C(=S)NC(=O)C1(C)CC1(Cl)Cl)c1ccccc1 (stereo not given),-5.0%,-0.6,3.4%,-13.0,4.2%,9.5%
O=c1cc2nc(-c3ccccc3F)nc(SCc3ccc(Br)cc3)n2[nH]1,-23.2%,/,/,/,/,?
CNCCC1Sc2ccccc2Oc2ccccc21 (stereo not given),5.9%,-3.2,11.6%,-6.6,?,?
CCCCCN1N=C(C)CC1=O,0.7%,2.1,-4.7%,-0.6,-13.3%[46.1 µM],2µM*
CCOC(=O)N/N=C\c1ccc(C)s1,21.2%,28.6*,6.0%,67.9*,26.7%,4.0%
Cc1nn(Cc2ccccc2)c(C)c1NC(=O)c1cccs1,-7.8%,-2.9,-9.2%,-13.5,-4.8%,-21.6%
COc1ncc(-c2ccc3c(c2)S(=O)(=O)c2cccc(C(=O)O)c2C3=O)cn1,2.1%,/,10.7%,/,/,/
CCn1c(SCc2ccc(C#N)cc2)nnc1-c1ccc(S(=O)(=O)N2CCCCC2)cc1,?,8.9,7.94µM*,-0.8,-17.8%,?
CC(C)CCn1cnc2c(NCc3ccccc3)ncnc21,0.0%,29.2*,9.5%,36.5,?,2.9%
O=C(c1ccc(F)cc1)N1CCC(c2ccccc2)C1 (stereo not given),35.7%,41.4*,4.1%,67.8*,-13.6%[46.1 µM],-7.9%
COCCCNC(=O)C1CCC(Cn2c(=O)c3sccc3n(C)c2=O)CC1 (stereo not given),-8.3%,/,/,/,/,-2.9%[46.1 µM]
Cc1ccc(Cl)cc1Nc1nc(-c2cccnc2)cs1,1.0%,17.2*,?,/,/,/
CC(=O)Nc1ccc(NC(=O)CSc2nc3c(=O)n(C)c(=O)n(C)c3n2C)cc1,-21.7%,/,13.3%,/,7.1%,1.7%
CC(C)(C)C(=O)[C@@H]1[C@@H]2C(=O)N(c3ccc4c(c3)OCCO4)C(=O)[C@@H]2C2c3ccccc3C=CN21 (stereo not given in full),-16.9%,15.7*,9.1%,20.5,-2.6%,-13.3%
COc1ccccc1C1CCN(Cc2cccc3ccccc23)CC1,?,1.3,7.94µM*,-4.9,?,-24.5%
Cc1cc(C)c2nc(NNC(=O)c3ccc(S(=O)(=O)N4CC(C)CC(C)C4)cc3)sc2c1 (stereo not given),-19.1%,1.8,7.08µM*,11.0,14.6µM*,?
O=C(CSCc1c(Cl)cccc1Cl)NCc1ccco1,-3.2%,-1.3,-12.6%,2.0,13.3%,-4.5%
COc1ccccc1CNc1nc(-c2ccco2)nn1S(=O)(=O)c1ccc(Cl)cc1,0.0%,/,/,/,2.2%[46.1 µM],-9.3%[46.1 µM]
COc1cccc(NC(=O)C2Cc3ccccc3CN2C(=O)c2ccco2)c1 (stereo not given),24.5%,53.7*,-16.4%,79.2*,?,10.0%[46.1 µM]
COc1ccc2c(CC(=O)Nc3ccc4nc(N5CCOCC5)sc4c3)coc2c1,51.0%,/,/,/,/,/
CN1CCN(c2nc(-c3cccs3)cc(C(F)(F)F)n2)CC1,-24.6%,-3.8,2.82µM*,-12.8,?,-29.2%
SMILES,FMDV inh,Cycloheximide cs,HCV inhibitor,Shiga toxin inh,Marburg entry inh,Lassa entry inh
Cc1oc(-c2ccccc2)nc1C(=O)OCC(=O)NC(=O)NCC(C)C,15.5%,-1.3,?,-7.6,?,13.6%
CC(Oc1ccc(Br)cc1)C(=O)Nc1nc(-c2ccccn2)cs1 (stereo not given),39.8µM*,-3.0,11.2µM*,6.3,?,?
COc1ccc(-n2c(SCC(=O)NCc3ccccc3)nc3c([nH]c4ccccc43)c2=O)cc1,?,/,/,/,/,-6.7%[46.1 µM]
CC(=O)c1ccc(N2CCN(Cc3cc(=O)n4c(-c5ccccc5)csc4n3)CC2)cc1,-25.4%,/,12.6µM*,/,-23.8%[46.1 µM],?
COc1cc(OC)c2cc(C(=O)N/N=C/c3ccccc3O)[nH]c2c1,-15.8%,-0.6,8.91µM*,5.0,/,/
COc1cc(/C=C/C(=O)c2ccc3c(c2)OCO3)cc(Cl)c1O,29.9%,8.2,-19.2%,25.0,?,-12.4%[46.1 µM]
Cc1ccccc1-c1cc2c(nn1)-c1ccccc1C2=O,-19.3%,17.6,-0.5%,83.2*,?,?
CC(=O)Nc1cn(C(C)=O)c(C)n1,/,-1.6,12.7%,-1.6,-4.4%,/
COC(=O)c1ccc(OCC(=O)c2ccccc2OC)cc1,19.4%,22.4*,-2.7%,53.9,6.0%,3.5%
CSc1nc(-c2ccco2)cc(-c2ccccc2)c1C#N,-23.5%,-1.5,?,37.5,-25.8%,-1.2%
Cc1ccccc1NC(=O)C1Cc2ccccc2CN1C(=O)c1ccco1 (stereo not given),26.6%,44.8*,-8.0%,77.2*,7.3%,27.2%
Cc1ccc(CS(=O)Cc2ccc(C(=O)NCc3ccc(OC(C)C)cc3)o2)cc1 (stereo not given),-11.3%,-1.7,?,-1.0,-24.3%[46.1 µM],?
O=C(COc1ccccc1Br)NCc1ccccn1,46.0%,29.0*,-16.7%,63.7*,?,26.3%
CCCSc1nnc2[nH]c(=O)cc(C)n12,-10.9%,/,/,/,/,-1.0%[46.1 µM]
CCc1ccc(/C=C(/C#N)c2nc(-c3ccc(C)cc3)cs2)cc1,-20.3%,/,/,/,1.9%[46.1 µM],6.3%[46.1 µM]
Fc1cccc(Cl)c1Cn1nnc(-c2ccc3c(c2)OCO3)n1,57.2%,62.1*,-16.0%,145.9*,22.6%,?
Cc1ccc(-c2nc(NC(=O)CSc3ccc4ccccc4n3)ns2)cc1,-2.0%,-2.3,-7.9%[8.37 µM],-9.3,?,-0.5%[46.1 µM]
N#C/C(=C/c1ccccc1Cl)c1nc(-c2cc3ccccc3oc2=O)cs1,-10.7%,/,/,/,/,2.7%[46.1 µM]
Cc1ccc(S(=O)(=O)N2CCOCC2)cc1C(=O)NC(=S)N1CC(C)CC(C)C1 (stereo not given),-24.9%,2.6,0.8%,15.3,/,/
Cc1ccc(CN(C)C(=O)c2cccc(S(=O)(=O)N3CCCC3)c2)o1,3.0%,/,-2.0%,/,-1.6%[46.1 µM],13.0%[46.1 µM]
CCOC(=O)c1ccc(N=c2scc(C)n2CC)cc1,-0.9%,39.7*,14.2%,80.1*,5.62µM*,?
O=C(Nc1nc2ccccc2[nH]1)c1cccc(F)c1,-15.4%,23.9*,-5.1%,58.0*,?,?
Cc1ccc(N/C=C(\C#N)c2ccc(OCCCF)cc2)cc1,17.5%,21.2,?,73.7,17.7%,3.3%
CCS(=O)(=O)n1nc(-c2ccc(Cl)cc2)nc1SC,71.0%,62.2*,1.3%,87.4*,-3.3%,13.9%
O=[N+]([O-])c1ccccc1OC/C(=N\O)c1ccccc1,19.8%,14.8*,-0.4%,41.0*,?,4.9%[46.1 µM]

# Source: PubChem BioAssay
